Assay [1] in a line: qHTS assay to identify small molecule antagonists of the glucocorticoid receptor (GR) signaling pathway - cell viability counter screen (AID 720693). Note: nearly all actives have a fitted effect of over 55% in size. Background: Quantitative high-throughput screening tests each substance at several concentrations.
A short description of assay [2]: qHTS assay for identifying genotoxic compounds that show differential cytotoxicity against isogenic chicken DT40 cell lines with known DNA damage response pathways - wild type cell line (AID 743012). Note: nearly all actives have a fitted effect of over 60% in size. Note: potency is the fitted concentration of half-maximal effect. In short, it runs like this:
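300 wt DT40 cells/well; cpd (DMSO) pintool-transferred after ~0.5 h at 37 C/5% CO2; 40 h incubation; CellTiter-Glo added, 30 min RT; luminescence read.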

Assay [3] can be described thus: qHTS assay for identifying genotoxic compounds that show differential cytotoxicity against isogenic chicken DT40 cell lines with known DNA damage response pathways - Rev3 mutant cell line (AID 743014). Note: nearly all actives have a fitted effect of over 55% in size. Note: potency is the fitted concentration of half-maximal effect.
Assay [4] is described as follows: qHTS assay for identifying genotoxic compounds that show differential cytotoxicity against isogenic chicken DT40 cell lines with known DNA damage response pathways - Rad54/Ku70 mutant cell line (AID 743015). Note: nearly all actives have a fitted effect of over 60% in size. Note: potency is the fitted concentration of half-maximal effect.
Assay [5] in a line: qHTS assay to identify small molecule antagonists of the androgen receptor (AR) signaling pathway - cell viability counter screen (AID 743033; note: nearly all actives have a fitted effect of over 45% in size).
Assay [6] in a line: qHTS assay to identify small molecule antagonists of the androgen receptor (AR) signaling pathway using the MDA cell line - cell viability counter screen (AID 743041; note: nearly all actives have a fitted effect of over 45% in size). In short, it runs like this:
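Compound exposure lasted 16 h at 37C in MDA-kb2 AR-luc cells stimulated with R1881. Protease-based CellTiter-Fluor reagent was applied for the final 30 min and fluorescence measured.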

The target of assay [7] is Androgen receptor (Homo sapiens) (UniProt P10275). Description: qHTS assay to identify small molecule antagonists of the androgen receptor (AR) signaling pathway (AID 743035; active = well fitted inhibition curve with a large enough effect in the signal ratio in the repeat runs, not every such curve was filed as active; the % refers to the signal ratio). In short, it runs like this:
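In this cell-based reporter screen, compounds were tested in concentration series against R1881-activated HEK293 cells expressing beta-lactamase under UAS control; after 16 h at 37C, FRET substrate was added and fluorescence read 2 h later.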

The target is the same in assay [8]. The assay can be described thus: qHTS assay to identify small molecule agonists of the androgen receptor (AR) signaling pathway (AID 743036; active = well fitted activation curve with a large enough effect in the signal ratio in the repeat runs, with a control signal flat, not every such curve was filed as active; the % refers to the signal ratio). In short, it runs like this:
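Following a 4 h settling period, AR-UAS-bla HEK293 cells were dosed with compounds for 16 h at 37C. A 2 h room-temperature incubation with LiveBLAzer B/G FRET substrate preceded the fluorescence measurement.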

Assay [9] has the same target. Description: qHTS assay to identify small molecule agonists of the androgen receptor (AR) signaling pathway using the MDA cell line (AID 743040; note: nearly all actives have a fitted effect of over 20% in size). In short, it runs like this: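 Testing was done with the MDA-kb2 AR-luc line, a human breast carcinoma stably transfected with MMTV-luciferase containing AR and GR response elements. Cells were exposed 16 h at 37C before ONE-Glo luminescence detection.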

Assay [10] shares this target. The assay can be described thus: qHTS assay to identify small molecule antagonists of the androgen receptor (AR) signaling pathway using the MDA cell line (AID 743042; note: nearly all actives have a fitted effect of over 55% in size). In short, it runs like this: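 MDA-kb2 breast carcinoma cells carrying MMTV-luciferase (AR/GR responsive) were co-treated with compounds and the agonist R1881 for 16 h at 37C. Inhibition read as ONE-Glo luminescence; CellTiter-Fluor fluorescence measured in parallel for cytotoxicity.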

The record followed here is PubChem BioAssay (Tox21).

Unmarked numbers belong to inactive results. Inconclusive results are not listed. Activity calls are given as the source filed them. Unless noted, calls come from the whole dose curve; as a rule, active = well fitted curve in the direction sought with a large enough effect in the repeat runs; inconclusive = weak or mixed curves; inactive = no such curve, though single readings can be large; an effect the other way counts as inactive or inconclusive.

Sequence of Androgen receptor (Homo sapiens) (P10275 whole entry, looked up): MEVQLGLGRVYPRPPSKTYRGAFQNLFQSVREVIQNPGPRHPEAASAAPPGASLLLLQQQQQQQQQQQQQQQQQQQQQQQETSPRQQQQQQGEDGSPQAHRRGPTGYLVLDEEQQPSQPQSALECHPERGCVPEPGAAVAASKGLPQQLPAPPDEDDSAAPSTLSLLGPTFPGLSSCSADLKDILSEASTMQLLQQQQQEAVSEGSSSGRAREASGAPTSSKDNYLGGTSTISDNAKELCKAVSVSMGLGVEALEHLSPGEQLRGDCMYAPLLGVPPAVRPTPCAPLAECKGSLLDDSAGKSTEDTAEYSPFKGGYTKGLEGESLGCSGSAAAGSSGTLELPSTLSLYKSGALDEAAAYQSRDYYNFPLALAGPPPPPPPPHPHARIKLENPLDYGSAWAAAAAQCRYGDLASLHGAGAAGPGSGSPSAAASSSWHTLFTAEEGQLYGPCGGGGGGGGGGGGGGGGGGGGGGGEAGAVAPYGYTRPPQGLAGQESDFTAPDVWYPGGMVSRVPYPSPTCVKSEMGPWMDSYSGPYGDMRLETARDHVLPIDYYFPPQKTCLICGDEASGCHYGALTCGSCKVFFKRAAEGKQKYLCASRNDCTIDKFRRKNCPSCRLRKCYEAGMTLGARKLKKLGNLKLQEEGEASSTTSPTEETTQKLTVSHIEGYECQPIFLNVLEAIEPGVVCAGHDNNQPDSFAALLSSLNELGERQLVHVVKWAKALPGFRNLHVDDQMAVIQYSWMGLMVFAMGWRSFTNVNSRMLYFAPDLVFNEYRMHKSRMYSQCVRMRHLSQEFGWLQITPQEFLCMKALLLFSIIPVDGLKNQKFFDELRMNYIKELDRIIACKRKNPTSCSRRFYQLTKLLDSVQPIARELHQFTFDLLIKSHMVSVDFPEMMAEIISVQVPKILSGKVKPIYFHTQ

Consider `CN(C)CCCO[C@@H]1[C@H]2OC(C)(C)O[C@H]2O[C@@H]1C(O)CO` (stereo partly specified), for which the molecule was called inactive in [1] and in assay [5]. In addition, the Potency result in [2], in assay [3], in [4] and in assay [6] was “inactive” each time.
With `CC(=O)CC(=O)Nc1ccc(C)cc1C`, the result in assay [1], in assay [5], in [7], in [8] and in assay [10] was inactive. For the same molecule, the Potency entry in assay [2], in [3], in assay [4] and in assay [9] was “inactive” each time.
Regarding `CC(=O)C1C(=O)C=C(C)OC1=O` (stereo unspecified), the result in assay [1] and in assay [5] was inactive. Besides, the Potency entry in [2], in assay [3], in [4] and in [6] was “inactive” each time.
With `Cc1c(C(=O)c2c[nH]n(C)c2=O)ccc(S(C)(=O)=O)c1C1=NOCC1`, the result in assay [1], in assay [5], in assay [7] and in [10] was inactive. Further, the Potency entry in [2], in [3], in assay [4], in [9] and in assay [6] was “inactive” each time.
For the molecule `CCC[C@@H]1C[C@@H](C(=O)N[C@@H]([C@H]2O[C@H](SC)[C@H](O)[C@@H](O)[C@H]2O)[C@@H](C)O)N(C)C1`, the result in [1] and in assay [5] was inactive. Also, the Potency entry in [2], in assay [3], in [4] and in assay [6] was “inactive” throughout.
With `O=C(O)CSCC(=O)NC1CCSC1=O` (stereo unspecified), the call in assay [1], in assay [5], in assay [8] and in assay [10] was inactive. In addition, the Potency entry in [2], in [3], in assay [4], in assay [9] and in assay [6] was “inactive” throughout.
For `CCCCCCCCCOC(=O)c1ccccc1C(=O)OCCCCCCCCC`, the call in assay [1], in assay [5], in [8] and in assay [10] was inactive. The Potency entry in assay [2], in assay [3], in assay [4], in assay [9] and in [6] was “inactive” in each case.
Turning to `C[C@]12CCC(=O)C=C1CC[C@H]1[C@@H]3CC[C@](O)(C(=O)CO)[C@@]3(C)C[C@H](O)[C@@]12F`, the outcome in assay [1] and in assay [5] was inactive. In addition, the figures for the Potency in [2], in assay [3] and in assay [4] were 23.7 µM (active), 11.9 µM (active) and 21.1 µM (active), respectively. Further, the Potency result in assay [6] was “inactive”.
As for `CCC/C=C(\C=O)CC`, the result in assay [1] and in assay [5] was inactive. Besides, the Potency entry in assay [2], in [3], in [4] and in [6] was “inactive” each time.
On to `CC1(C)Cc2cccc(N)c2O1`, for which the molecule was called inactive in assay [1] and in assay [5]. The Potency entry in [2], in [3], in assay [4] and in assay [6] was “inactive” each time.
For `CC1=C(O)C(=O)C(C)O1` (stereo unspecified), the call in assay [1] and in assay [5] was inactive. Also, the Potency entry in [2], in assay [3], in assay [4] and in assay [6] was “inactive” in each case.
Turning to `Cc1c(N)cccc1Cl`, the molecule was called inactive in [1] and in assay [5]. Moreover, the Potency result in assay [2], in [3], in assay [4] and in assay [6] was “inactive” throughout.
For the molecule `CC1(C)O[C@H]2CC(=O)OC[C@]23[C@H]2CC[C@@]4(C)[C@H](c5ccoc5)OC(=O)[C@H]5O[C@]54[C@]2(C)C(=O)C[C@@H]13`, the molecule was classed as inactive in [1] and in assay [5]. The Potency result in [2], in assay [3], in assay [4] and in [6] was “inactive” throughout.
Take `O=C(O)CCCCCC(=O)O`: the result in assay [1] and in [5] was inactive. Moreover, the Potency result in assay [2], in assay [3], in assay [4] and in assay [6] was “inactive” each time.
For the molecule `O=C(CN1CCNCC1)NC1CCCCC1`, the molecule was classed as inactive in [1] and in assay [5]. Also, the Potency result in [2], in [3], in assay [4] and in assay [6] was “inactive” each time.
Turning to `CC/C(C)=N\O[Si](C)(O/N=C(\C)CC)O/N=C(\C)CC`, the molecule was classed as inactive in assay [1] and in [5]. In addition, the Potency entry in [2], in [3], in [4] and in assay [6] was “inactive” in each case.
Turning to `NCCOCCN`, the result in assay [1] and in [5] was inactive. In addition, the Potency result in assay [2], in [3], in assay [4] and in assay [6] was “inactive” throughout.
As for `N#Cc1ccccc1O`, the call in [1] and in assay [5] was inactive. In addition, the Potency result in assay [2], in assay [3], in [4] and in assay [6] was “inactive” throughout.
Turning to `CC(N)CCCC(C)(C)O` (stereo unspecified), the call in [1] and in assay [5] was inactive. Also, the Potency entry in assay [2], in assay [3], in assay [4] and in assay [6] was “inactive” each time.
As to `O=C(Cn1ccnc1[N+](=O)[O-])NCc1ccccc1`, the call in assay [1] and in [5] was inactive. For the same molecule, the Potency result in assay [2], in assay [3], in assay [4] and in [6] was “inactive” in each case.
In the case of `CC(=O)OC(C)=O`, the result in assay [1] and in assay [5] was inactive. Moreover, the Potency entry in [2], in assay [3], in assay [4] and in [6] was “inactive” each time.
Regarding `CCCCCCCCCCCCCCC(=O)NC(CO)CCCCCCCCCCCCCC` (stereo unspecified), the molecule was called inactive in [1] and in [5]. Also, the Potency result in [2], in [3], in assay [4] and in assay [6] was “inactive” each time.
On to `Cc1cc(C)c(C(=O)O)c(C)c1`, for which the outcome in [1] and in assay [5] was inactive. Also, the Potency entry in assay [2], in assay [3], in assay [4] and in assay [6] was “inactive” throughout.
In the case of `CN1C[C@@H]2C[C@H]1CN2c1cc2c(cc1F)c(=O)c(C(=O)O)cn2C1CC1`, the result in assay [1] and in assay [5] was inactive. Further, the Potency in assay [2] was 7.5 µM (active); in assay [3], 9.44 µM (active); in assay [4], 11.9 µM (active). Further, the Potency result in [6] is “inactive”.
For `CC(=O)OCC(=O)Nc1cc(C#N)cc(NC(=O)COC(C)=O)c1Cl`, the result in assay [1] and in assay [5] was inactive. The Potency result in [2], in assay [3], in assay [4] and in assay [6] was “inactive” throughout.
As to `CCn1cc(C(=O)O)c(=O)c2cnc(N3CCCC3)nc21`, the molecule was classed as inactive in assay [1] and in [5]. Moreover, the Potency entry in assay [2], in assay [3], in [4] and in [6] was “inactive” each time.
Consider `CCOC(=O)CC1(C)OCC(C)O1` (stereo unspecified), for which the result in assay [1] and in assay [5] was inactive. Further, the Potency result in assay [2], in assay [3], in [4] and in assay [6] was “inactive” throughout.
For the molecule `CC1OCCC1=O` (stereo unspecified), the molecule was classed as inactive in [1] and in assay [5]. Besides, the Potency entry in assay [2], in assay [3], in assay [4] and in assay [6] was “inactive” throughout.
`CC(C)CO`: the molecule was called inactive in assay [1] and in assay [5]. In addition, the Potency result in [2], in assay [3], in assay [4] and in assay [6] was “inactive” each time.
